Mac1 fbg inh: inhibitors of CD11b/CD18 adhesion to fibrinogen, primary screen, K562 cells, luminescence; Integrin beta-2 (Homo sapiens) + Integrin alpha-M (Homo sapiens), P05107+P11215; 0.54% of 93,000 active; ATPlite luminescence; Mn2+ added to activate the integrin; inhibition, % at 10 µM;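 active means primary inhibition of 50% or more at 10 µM, then 40% or more on retest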
CYP2C19 activ: human CYP2C19 activators, primary screen, biochemical, luminescence | Cytochrome P450 2C19 (Homo sapiens), P33261 | recombinant CYP2C19, luciferin-H EGE luminescence; stronger effect = higher value; 0 = fully inhibited enzyme, 1 = untreated enzyme | activation factor at 5 µM | 96,000 tested, under 10 active;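 active means activation factor of at least 2 at 5 µM in the primary screen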
Target sequence (P33261 whole entry, looked up): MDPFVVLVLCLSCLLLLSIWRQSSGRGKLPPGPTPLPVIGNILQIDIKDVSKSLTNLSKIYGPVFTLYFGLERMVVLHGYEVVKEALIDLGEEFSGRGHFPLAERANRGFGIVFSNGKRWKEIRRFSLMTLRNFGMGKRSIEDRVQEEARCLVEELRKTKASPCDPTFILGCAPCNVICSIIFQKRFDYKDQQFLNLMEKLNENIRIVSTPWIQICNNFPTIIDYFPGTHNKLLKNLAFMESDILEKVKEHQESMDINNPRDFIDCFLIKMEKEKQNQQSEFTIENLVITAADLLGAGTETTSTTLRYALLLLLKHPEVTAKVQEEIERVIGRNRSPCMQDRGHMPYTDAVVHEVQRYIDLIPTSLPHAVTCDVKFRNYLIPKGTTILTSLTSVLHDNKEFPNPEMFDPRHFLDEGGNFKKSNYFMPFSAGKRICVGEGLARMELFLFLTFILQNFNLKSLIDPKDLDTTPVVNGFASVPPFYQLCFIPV
CYP2C9 act: human CYP2C9 activators, primary screen, biochemical, luminescence; Cytochrome P450 2C9 (Homo sapiens), P11712; recombinant CYP2C9, luciferin-H conversion; stronger effect = higher value; factor 1 = untreated enzyme, 0 = blocked; activation factor at 5 µM; 1.4% of 96,000 active; AID 1024, 2008;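 active means activation factor of 2 or more for CYP2C9 at a 5 µM dose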
CYP2C9 inhib: blockers of cytochrome P450 2C9 activity – biochemical, luminescence, ADME assay, primary screen; P11712; CYP2C9 Supersomes, luciferin-H conversion; inhibition, % at 5 µM; 20% of 96,000 active; AID 777, 2007;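 active means blocking of liver enzyme CYP2C9 beyond about 50% at 5 µM, limit read from the data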
CD11b adhes enh: enhancers of CD11b/CD18 adhesion to fibrinogen, primary screen, K562 cells, luminescence | Integrin beta-2 (Homo sapiens) + Integrin alpha-M (Homo sapiens), P05107+P11215 | ATPlite luminescence | activation, % at 10 µM | 0.07% of 93,000 active;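 active means 10 µM primary screen giving 50% or more activity, confirmed by 40% or more on retest at that dose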
CYP2C19 inh: blockers of cytochrome P450 2C19 activity – biochemical, luminescence, ADME assay, primary screen | CYP2C19 Supersomes, luciferin-H EGE luminescence, 30 min | inhibition, % at 5 µM | 21% of 96,000 active | AID 778, 2007;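 active means CYP2C19 inhibition above a set limit at 5 µM in the primary screen, cut at about 50% in these data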
A number is an active result; . = inactive; / = no result given. Only some compounds are listed: those with a hit (about 28% of all), similar ones and a draw of the others.

SMILES	Mac1 fbg inh	CYP2C19 activ	CYP2C9 act	CYP2C9 inhib	CD11b adhes enh	CYP2C19 inh
CCN(CC)S(=O)(=O)c1ccc(C(=O)OCn2nnc3ccccc3c2=O)cc1	.	.	.	78	.	.
CS(=O)(=O)N1CCC(C(=O)NCc2ccc(F)cc2Cl)CC1	.	.	.	.	.	.
COc1ccccc1NC(=O)N(Cc1ccccc1)C1=NCC(C)S1 (stereo unspecified)	.	.	.	73.2	.	.
Cc1ccc(C(=O)N/C(=C\c2cccs2)c2nc3ccccc3[nH]2)cc1	.	/	/	/	.	/
CCCC(=O)Nc1ccccc1-c1nnn(CC(=O)Nc2ccc(OC)cc2)n1	.	.	.	.	.	.
CC1CC(=O)c2cnc(Nc3ccccc3)nc2C1 (stereo unspecified)	.	.	.	.	.	.
COc1ccc(NC(=O)C2CCCN(S(=O)(=O)c3ccc4c(c3)oc(=O)n4C)C2)c(OC)c1 (stereo unspecified)	.	.	.	.	.	51
COc1ccc(S(=O)(=O)c2ccc(OC)cc2)cc1	.	.	.	.	.	99
CCOc1ccc(N(CC(=O)NC2CCCC2)C(=O)CCC(=O)Nc2ccccn2)cc1	.	.	.	.	.	.
O=C(NNC(=O)c1cc(-c2ccc(Cl)cc2Cl)nc2ccccc12)Nc1ccccc1	/	.	.	.	/	.
COC(=O)c1ccc2c(=O)n(Cc3ccco3)c(SCC(=O)Nc3ccc(C)c(Cl)c3)nc2c1	.	.	.	77.3	.	.
COc1ccc(C2=Nc3ccccc3OC2)cc1	.	.	.	57.9	.	70.1
c1ccc(-n2nnnc2Oc2ccc(-n3ccnc3)cc2)cc1	.	.	.	99	.	100
Clc1ccc(OCc2cc(-c3ccccc3)no2)cc1Cl	.	.	.	69	.	.
O=C(c1ccccc1C(F)(F)F)N1CCN(S(=O)(=O)c2ccccc2)CC1	.	.	.	.	.	87
Cc1ccccc1Nc1cc2ccccc2c(=O)[nH]1	.	.	.	.	.	.
COc1ccccc1Nc1nc(-c2sc(NC(=O)c3ccc([N+](=O)[O-])cc3)nc2C)cs1	/	.	.	78.3	/	.
O=C(Nc1ccn(Cc2c(F)c(F)cc(F)c2F)n1)c1ccc(COc2ccc(Cl)cc2Cl)o1	.	.	.	99	.	92
CCCCn1nc(NC(=O)c2cccs2)c2cc3cc(OC)ccc3nc21	.	.	.	64.2	.	.
CCCCCCOC(=O)CCn1[nH]c(=O)c2ccccc2c1=O	.	.	.	54	.	56
Cn1nc(Oc2nc(N3CCOCC3)nc(N3CCOCC3)n2)ccc1=O	.	.	.	.	.	.
CC(=O)N1CCc2cc(Br)cc(S(=O)(=O)N3CCCCCC3)c21	.	.	.	.	.	.
CCC(C)Nc1c2c(nc3c(-c4ccccc4)c(C)nn13)CCC2 (stereo unspecified)	/	.	.	.	/	.
Cc1nonc1OC(C)CNc1ccc([N+](=O)[O-])cc1 (stereo unspecified)	.	.	.	62.7	.	97.8
O=[N+]([O-])c1cccc(C2Nc3cccc4cccc(c34)N2)c1	.	/	/	/	.	/
SMILES	Mac1 fbg inh	CYP2C19 activ	CYP2C9 act	CYP2C9 inhib	CD11b adhes enh	CYP2C19 inh
COCCCNC(=O)c1oc2ccc(S(=O)(=O)N(C)C3CCCCC3)cc2c1C	.	.	.	76	.	.
Cc1ccc(-n2c(N)c(C(=O)NCc3ccco3)sc2=S)cc1	/	.	.	.	/	.
CCN1CCCC1CNC(=O)C1c2cc(OC)c(OC)cc2C(=O)N(C)C1c1cccnc1 (stereo unspecified)	.	.	.	.	.	.
Cc1ccc(-c2nc3cc(NS(=O)(=O)c4ccc(C)cc4)ccc3o2)cc1	.	.	.	100	.	99
Cc1nc2ccc(S(=O)(=O)NC(C(=O)NCc3ccc4c(c3)OCO4)C(C)C)cc2s1 (stereo unspecified)	.	.	.	.	.	51.0
Cn1ncc2nnn(-c3ccccc3)c(=O)c21	.	.	.	.	.	.
COc1ccc(Cn2c(SCc3cc(C)ccc3C)nc3cc(OC)c(OC)cc3c2=N)cc1	/	.	.	56	/	.
Cc1cc(C(=O)c2ccccc2)nc2ccccc12	.	.	3.2	.	.	68
CC(=O)C1=C(O)C(=O)N(Cc2ccccc2)C1c1ccco1 (stereo unspecified)	.	.	.	.	.	.
CC(C)COc1cccc(C(=O)NC(=S)Nc2cccc(NC(=O)c3ccccc3Cl)c2)c1	.	/	/	/	.	/
CCCc1ccc(-c2cc(C(=O)N/N=C/c3ccc([N+](=O)[O-])o3)c3ccccc3n2)cc1	.	.	.	95.8	.	51.1
COc1ccccc1N1CCN(C(c2cccs2)C(C)NS(=O)(=O)c2ccccc2)CC1 (stereo unspecified)	.	.	.	85.8	.	72.3
COc1cc2c(cc1OC)C(c1ccccc1F)OC(=O)C2 (stereo unspecified)	.	/	/	/	.	/
Oc1ccccc1CNCCCNCc1ccccc1O	.	.	.	.	.	.
CC(NS(=O)(=O)c1ccc(Br)cc1)C(c1cccs1)N1CCN(C)CC1 (stereo unspecified)	.	.	.	.	.	100.4
Cc1sc2nc(CN(C(=O)c3cccs3)C3CCCC3)[nH]c(=O)c2c1C	.	.	.	74	.	.
Cn1c(N)c(C(=O)COC(=O)c2cccs2)c(=O)n(C)c1=O	.	.	.	.	.	.
CCOC(=O)C1=C(C(C)=O)C(c2cccnc2)C(C#N)=C(N)O1 (stereo unspecified)	.	.	.	.	.	.
COc1ccc(OCCCC(=O)NC(C)c2ccccc2)cc1 (stereo unspecified)	.	.	.	.	.	57
CC(C)Oc1ccc(CNC(=S)N/N=C/c2ccc([N+](=O)[O-])cc2)cc1	.	.	.	.	.	.
COc1ccc(-c2noc(CN3CCC(Cc4ccccc4)CC3)n2)cc1	.	.	.	71	.	66
CCN1C=C(Cc2ccccc2C)C2=C(C1)C(c1ccccc1C)C(C#N)=C(N)O2 (stereo unspecified)	.	.	.	99	.	85
Cc1cc(C(=O)COC(=O)c2ccccc2O)c(C)n1Cc1cccs1	.	.	.	.	.	56.7
CN1c2ccccc2C(C)(C)C12CCCC(=O)N2 (stereo unspecified)	.	.	.	.	.	.
Cc1ccc(C)c2[nH]c(=O)c(C(c3nnnn3Cc3ccccc3)N3CCc4ccccc4C3)cc12 (stereo unspecified)	.	.	.	72.7	.	85.3
CC(C(=O)NCC1CCCO1)N(C(=O)c1snc(C(N)=O)c1N)c1cccc(F)c1 (stereo unspecified)	.	.	.	.	.	.
CCn1c(CCNC(=O)c2ccc(Cl)c(Cl)c2)nnc1SCCOc1ccc(OC)cc1	.	.	.	.	.	.
O=C(c1cc(C2CC2)on1)N1CCN(c2ccc(F)cc2)CC1	.	.	.	.	.	83
CN(C)C(=S)Nc1ccc2ccccc2c1	.	/	/	/	.	/
